Compound activity as filed in PubChem.
NS1 inh – blocks influenza NS1 protein function; Potency, µM (series often up to 46.1 µM); AID 2326; actives 0.4% (n = 270,000); calls by dose curve; further: actives are rising curves; nearly all actives have a fitted effect of over 50% in size
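A cell-based growth assay was used: compounds that relieve NS1-induced slow growth of budding yeast raise OD600. Assay medium was yeast nitrogen base with ammonium sulphate and -URA supplement, pH 6.0, with 2% galactose.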
Pf growth 96h – P. falciparum growth inhibition at 96 hours. P. falciparum luciferase reporter growth, 96 h. Potency, µM (highest dose often 28.7 µM), most hits filed as inhibitors. actives 6.9% (n = 320,000). AID 504834
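Parasite growth measured via integrated firefly luciferase reporter in P. falciparum. Infected erythrocytes at 2% hematocrit, 0.05% parasitemia final were treated 96 hours at 37 C under 5% CO2, and luminescence was read.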
Shiga toxin inh – inhibitors of Shiga toxin in Vero cells; Vero cells, Shiga toxin protein synthesis inhibition reporter; inhibition, % at 38.7 µM; actives 9.2% (n = 290,000); AID 2315; in the data active means inhibition mostly above about 28%, no sharp cut-off; inactive means mostly below about 43%
CHX counter – affects cycloheximide protein synthesis inhibition readout, counter-screen; cell reporter, cycloheximide protein synthesis inhibition counterscreen; max response, %; actives 12% (n = 300,000); AID 2314; in the data active means max response mostly above about 13%, no sharp cut-off; inactive means mostly below about 14%; further: read at 38.3 µM for the half of the compounds with a filed dose
Pf growth 48h – inhibits P. falciparum growth in the first generation, 48 h; Potency, µM (doses to about 28.7 µM), most hits filed as inhibitors; AID 504832; actives 5.9% (n = 310,000); P. falciparum luciferase growth in erythrocytes, 48 h
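Luciferase-expressing parasites in RBCs, 2% Hct / 0.1% parasitemia final; RPMI 1640 + 0.5% Albumax; 37 C, 5% CO2, one generation; luminescence read-out, lower signal = inhibition.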
Of the large screens only hits and unclear results are named; the others gave an inactive call. Shown are actives, neighbours in structure and some others; about 21% of the full set was active somewhere. Unless noted, the call rests on the fitted dose curve; in most records, active means well fitted inhibition curve with a large enough effect; inconclusive means small, poorly fitted or top-dose-only effect, or another doubt; inactive means no such curve, though single readings can be large or run the other way.

CCCc1ccc2oc(C(=O)NCCN3CCCC(O)C3)c(C)c2c1 (centres undefined)	Shiga toxin inh 77.2, CHX counter 33.8, Pf growth 48h inconclusive
Cc1c(NC(=O)c2ccc(N(Cc3ccccc3)S(C)(=O)=O)cc2)c(=O)n(-c2ccccc2)n1C	none
Cc1noc(C)c1S(=O)(=O)Nc1c(C)n(C)n(-c2ccccc2)c1=O	none
O=C(NN1CCCCC1)c1cccc(COc2ccc(Cl)cc2)c1	Shiga toxin inh 89.9, CHX counter 76.4
Fc1ccccc1N1CCN(Cc2nc(-c3ccccc3)no2)CC1	none (no result: Pf growth 96h)
Cc1occc1C(=O)N/N=C/C(Br)=C\c1ccccc1	Pf growth 96h 1.31µM, Shiga toxin inh 49.7, CHX counter 43.2
COC(=O)c1cc(C(=O)OCC(=O)c2ccc3c(c2)NC(=O)CO3)cc([N+](=O)[O-])c1	none (no result: NS1 inh, Shiga toxin inh, CHX counter)
O=C(/C=C/c1ccc([N+](=O)[O-])cc1)NCc1ccccn1	none
O=C(NCCC1=CCCCC1)C1COc2ccccc2O1 (centres undefined)	Shiga toxin inh 53.5, CHX counter 19.9
COCCCNC(=O)Nc1ccc(F)cc1F	Pf growth 96h inconclusive
CC1(c2ccc(OC(F)F)cc2)NC(=O)N(CC(=O)Nc2cccc(F)c2)C1=O (centres undefined)	none
Cc1nn(-c2ccccc2)c(Cl)c1C(=O)NCC(C)c1ccccc1 (centres undefined)	Pf growth 96h inconclusive, Shiga toxin inh 74, CHX counter 43
CCN1C(=NCCCOC(C)C)N[C@@H](CCc2ccccc2)[C@H](C(=O)NCCCOC(C)C)[C@H]1C	Pf growth 96h 4.65µM, Pf growth 48h 4.65µM
COc1ccc2c(=O)c(-c3ccc4c(c3)OCO4)coc2c1	Shiga toxin inh 76, CHX counter 68
COC(=O)C1=C(C(=O)OC)[C@@H]2N(C)c3ccc(OC)cc3[C@@]23C[C@@H](C(=O)OC)N(S(=O)(=O)c2ccc([N+](=O)[O-])cc2)C3=N1	Pf growth 96h 13µM, Pf growth 48h 7.4µM
COc1ccc(-c2nc(NC(=O)CCNC(=O)c3ccco3)sc2C)cc1	Pf growth 96h inconclusive (no result: NS1 inh)
COc1cc(OC)cc(C(=O)N(Cc2cc3cc(C)ccc3[nH]c2=O)C(C)C)c1	Pf growth 96h inconclusive, Pf growth 48h inconclusive
O=C1NN(c2ccc(F)cc2)C(=O)/C1=C\c1cnn(-c2ccccc2)c1	none
CCCn1nnc(NC(=O)c2ccc(-c3ccccc3)cc2)n1	Pf growth 96h inconclusive, Shiga toxin inh 100.1, CHX counter 20.6, Pf growth 48h inconclusive
CN(C)C(=S)Nc1ccc2c(c1)OCO2	none (no result: NS1 inh)
Cc1ccc(-c2nn(-c3ccccc3)cc2NC(=O)c2ccccc2)cc1	Shiga toxin inh 44, CHX counter 19
N/C(=N\OC(=O)CCn1cccc(C(F)(F)F)c1=O)c1ccc(Cl)cc1	none
COc1cc(Cl)c(C)cc1NC(=O)CCN1C(=O)NC(C)(C)C1=O	none (no result: NS1 inh, Shiga toxin inh, CHX counter)
O=C(Cc1ccc2c(c1)OCCO2)Nc1cccc(S(=O)(=O)N2CCOCC2)c1	none (no result: NS1 inh, Shiga toxin inh, CHX counter)
CCOc1ccc(OCc2cccc(C(=O)N3CCCCCC3)c2)cc1	Shiga toxin inh active, CHX counter 64.8 (no result: NS1 inh)
COCCCNc1nc2nonc2nc1N1C[C@H]2CC[C@H]1C2	Pf growth 96h inconclusive
CCCCN(C)C(=O)C1CCCN(S(=O)(=O)c2ccc3c(c2)oc(=O)n3C)C1 (centres undefined)	Pf growth 48h inconclusive
Cc1cccc(OCC2=NS(=O)(=O)c3ccccc3N2)c1	Shiga toxin inh 106, CHX counter 38
CCC(NC(=O)CCl)c1ccc(C)cc1 (centres undefined)	Pf growth 96h 1.3µM, Pf growth 48h 5.9µM
COc1ccc(CNS(=O)(=O)c2ccc3c(c2)NC(=O)C(C)S3)cc1 (centres undefined)	Pf growth 96h inconclusive
Oc1ccc2ccccc2c1C=Nc1cc(C(F)(F)F)ccc1N1CCCC1	Shiga toxin inh 51, Pf growth 48h inconclusive
CCCCCOP(=O)(OCCCCC)C1(NS(=O)(=O)c2ccccc2)C=CC(=O)c2ccccc21 (centres undefined)	Pf growth 96h 7.38µM, Pf growth 48h 9.28µM
Cc1ccc(C)c(COc2coc(CN3CCN(C(=O)c4ccco4)CC3)cc2=O)c1	Pf growth 96h inconclusive, Pf growth 48h 12µM (no result: NS1 inh, Shiga toxin inh, CHX counter)
O=S(=O)(NCCOCCNS(=O)(=O)c1ccccc1)c1ccccc1	none
Cc1ccccc1NC(=O)N1C2CCCC1CC(NC(=O)C(C)(C)C)C2 (centres undefined)	Pf growth 96h 12µM
CCN(CC)S(=O)(=O)c1ccc(/C(O)=C(\C#N)c2nc3ccccc3n2C)cc1	Pf growth 96h 0.262µM, Pf growth 48h inconclusive
O=C(/C=C/c1ccc(Br)cc1)c1ccco1	Shiga toxin inh 64.0, CHX counter 29.2
O=C(CSc1ccccc1)Nc1ccc(-c2nc3ccccc3[nH]2)cc1	Pf growth 48h inconclusive
O=C(NNS(=O)(=O)c1ccccc1)c1cccc([N+](=O)[O-])c1	Pf growth 48h inconclusive (no result: Shiga toxin inh)
